Test [1] has as its target Calcium and integrin-binding protein 1 (Homo sapiens) (UniProt Q99828). The experiment in a line: Primary qHTS for Identification of Calcium Integrin Binding Protein 1 (CIB1) Competitor (AID 1508620).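 Also: GST tagged CIB1 binding a fluorescein labelled alphaIIb integrin peptide tracer; top concentration of the series differs between compounds.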 The method, boiled down:
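Fluorescence polarization competition: CIB1-GST (1 uM final) preincubated with compound 15 min at room temperature, then FITC-labeled alphaIIb peptide (100 nM final) added for another 15 min. Polarization read at Ex 480/Em 540.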
(In general: Quantitative high-throughput screening tests each substance at several concentrations.)

Test [2] in a line: Primary qHTS for inhibitors of nuclear receptor binding SET domain protein 2 (NSD2) in an isogenic RCH-ACV NSD2 p.E1099K mutant (9B) (AID 1645876). Also: nearly all actives have a fitted effect of over 70% in size. Also: potency is read from the fitted curve at half-maximal effect.

Values joined by “and” are separate entries in the source; they are usually repeats but may differ in a detail not shown here. Equal values may be shown once. Results filed as inconclusive are left out. Entries that show only a call come without a potency. Unmarked numbers belong to inactive results. Active and inactive are the calls of the source. Calls follow the shape of the dose curve; as a rule, active = well fitted inhibition curve with a large enough effect; inconclusive = small, poorly fitted or top-dose-only effect; inactive = flat fitted curve, though single readings scatter.

Calcium and integrin-binding protein 1 (Homo sapiens), sequence (Q99828 whole entry, looked up): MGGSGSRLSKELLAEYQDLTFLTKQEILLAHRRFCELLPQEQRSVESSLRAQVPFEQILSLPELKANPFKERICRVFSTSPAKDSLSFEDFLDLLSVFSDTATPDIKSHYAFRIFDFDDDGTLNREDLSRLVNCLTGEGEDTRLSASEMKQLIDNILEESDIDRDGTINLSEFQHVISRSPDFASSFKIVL

Turning to `CC1(C)C[C@H](O)C[C@@]2(C)OC(=O)C=C12`, the Potency result in test [1] and in test [2] was “inactive” throughout.
`CC1(C)CC[C@@]2(C(=O)O[C@@H]3O[C@H](CO)[C@@H](O)[C@H](O)[C@H]3O)C(C1)C1=CCC3[C@@]4(C)CC[C@@H](O[C@@H]5O[C@H](C(=O)O)[C@@H](O[C@@H]6OC[C@@H](O)[C@H](O)[C@H]6O)[C@H](O[C@@H]6OC[C@](O)(CO)[C@H]6O)[C@H]5O)C(C)(C)C4CC[C@@]3(C)[C@]1(C)C[C@H]2O` (stereo partly specified): in test [1], the Potency result is “inactive”. Moreover, the activity change, negative = viability loss in test [2] was -47.8% [at 9.23 µM].
As for `CCC(C)C(=O)OC1CC(O)C23C4OCC5(C(O)CC2C1(C)C(O)O4)C3C(=O)C(O)C1(C)C(O)(c2ccoc2)CC2OC251` (stereo unspecified), the Potency result in test [1] was “inactive”. In addition, the Potency in test [2] is 136 nM (active).
For `CC(C)CC(=O)OC1OC=C(CO[C@@H]2O[C@H](CO)[C@@H](O)[C@H](O)[C@H]2O)C2CC(O)C(O)(CO)C12` (stereo partly specified) the same measures were “inactive” and “inactive”.
As for `COc1cc2c(cc1O)[C@H](c1ccc(O[C@@H]3O[C@H](CO)[C@@H](O)[C@H](O)[C@H]3O)c(OC)c1)[C@@H](CO)[C@](O)(CO)C2`, the Potency result in test [1] and in test [2] was “inactive” throughout.
With `CC1(C=O)CC[C@]2(C(=O)O[C@@H]3O[C@H](CO)[C@@H](O)[C@H](O)[C@H]3O)CC[C@]3(C)C(=CCC4[C@@]5(C)C[C@H](O)[C@H](O[C@@H]6OC[C@@H](O)[C@H](O)[C@H]6O)[C@@](C)(CO)C5CC[C@]43C)C2C1` (stereo partly specified), the Potency entry in test [1] was “inactive”. Further, the outcome in test [2] was “inactive [at 9.23 µM]”.
On to `CC(O)/C=C/C1(O)C(C)C(O[C@@H]2O[C@H](CO)[C@@H](O)[C@H](O)[C@H]2O)C(O)CC1(C)C` (stereo partly specified), for which the Potency entry in test [1] and in test [2] was “inactive” throughout.
Consider `COC(=O)c1ccccc1O[C@@H]1O[C@H](CO)[C@@H](O)[C@H](O)[C@H]1O[C@@H]1O[C@@H](C)[C@H](O)[C@@H](O)[C@H]1O`, for which the Potency entry in test [1] and in test [2] was “inactive” each time.
Regarding `C[C@H]1O[C@@H](O[C@H]2CC[C@@]3(C)C(CC[C@]4(C)C3CC=C3C5CC(C)(C)CC[C@]5(C(=O)O)CC[C@]34C(=O)O)C2(C)C)[C@H](O)[C@@H](O)[C@@H]1O` (stereo partly specified), the Potency entry in test [1] and in test [2] was “inactive” each time.
Regarding `COc1cc(OC)c(/C=C/S(=O)(=O)Cc2ccc(OC)c(NCC(=O)O)c2)c(OC)c1`, the Potency result in test [1] was “inactive”. Further, in test [2], the Potency was 57.8 nM (active) and 59 nM (active).
With `O=C1OCC(c2ccccc2)=C1Cc1ccccc1`, the Potency result in test [1] and in test [2] was “inactive” each time.
`CC(C(O)/C=C/C(C)(C)O)C1CCC2(C)C3C(=O)C=C4C(CCC(O)C4(C)C)C3(C)CCC12C` (stereo unspecified): the Potency entry in test [1] and in test [2] was “inactive” each time.
As for `CC1CC[C@]2(C(=O)O)CC[C@]3(C(=O)O)C(=CCC4[C@@]5(C)CC[C@H](OC6OC(C)C(O)C(OC7OC(CO)C(O)C(O)C7O)C6O)C(C)(C)C5CC[C@]43C)C2C1C` (stereo partly specified), the Potency result in test [1] and in test [2] was “inactive” in each case.
Turning to `CC/C=C\[C@H](O)[C@H](O)C1=C(C)C(=O)[C@]2(O1)C(=O)N[C@@](OC)(C(=O)c1ccccc1)[C@@H]2O`, the Potency entry in test [1] and in test [2] was “inactive” throughout.
Regarding `CC1(C)CCC2(C(=O)OC3OCC(O)C(O)C3O)CCC3(C)C(=CCC4C5(C)CC(O)C(OC6OC(COC7OCC(O)C(O)C7O)C(O)C(O)C6O)C(C)(C)C5CCC43C)C2C1` (stereo unspecified), the Potency entry in test [1] was “inactive”. Further, in test [2], the activity change, negative = viability loss is -10.4% [at 9.23 µM].
`CC(C)c1cc(C(=O)N2CC[C@H](NC(=O)C3CC3)C2)n[nH]1`: the Potency entry in test [1] and in test [2] was “inactive” in each case.
In the case of `C[C@@H]1[C@H]2[C@H](O[C@@H]3O[C@H](CO)[C@@H](O)[C@H](O)[C@H]3O)OC=C(C(=O)O)[C@H]2C[C@@H]1O`, the Potency entry in test [1] and in test [2] was “inactive” each time.
For `C=CC1(C)C=C2CCC3C(C)(C)C(O[C@@H]4O[C@@H](CO)[C@H](O)[C@H]4O)CCC3(C)C2CC1O[C@@H]1O[C@H](C)[C@H](O)[C@H](O)[C@H]1O` (stereo partly specified), the Potency entry in test [1] and in test [2] was “inactive” throughout.
With `COc1cc(C)c(C(=O)O[C@H]2[C@@H](OC(C)=O)[C@H](n3ccc(=O)[nH]c3=O)O[C@@H]2CO)c(OC)c1`, the Potency result in test [1] and in test [2] was “inactive” each time.
For the compound `C=C1C(OC(C)=O)CCC2(C)CC3(OC)OC(=O)C(C)=C3CC12` (stereo unspecified), the Potency result in test [1] and in test [2] was “inactive” throughout.
As for `C/C=C/C(O)C1OC(=O)CC1Nc1ccc(C(=O)O)cc1` (stereo unspecified), the Potency entry in test [1] and in test [2] was “inactive” throughout.
As to `CC1=CC(=O)C(=C(C)C)CC2C1CCC2(C)O` (stereo unspecified), the Potency result in test [1] and in test [2] was “inactive” throughout.
Take `CC1OC(OC2C(CO)OC(OCC3OC(OC(=O)C45CCC(C)(C)CC4C4=CCC6C7(C)CCC(OC8OC(CO)C(O)C(OC9OC(CO)C(O)C(O)C9O)C8O)C(C)(C)C7CCC6(C)C4(C)CC5)C(O)C(O)C3O)C(O)C2O)C(O)C(O)C1OC1OC(CO)C(O)C(O)C1O` (stereo unspecified): in test [1], the activity change, negative = inhibition was -4.16% [at 12.4 µM]. For the same compound, the activity change, negative = viability loss in test [2] was -0.174% [at 9.23 µM].

Values taken from PubChem BioAssay (NCATS).
